# High-throughput results from PubChem BioAssay.
# The list is not random: actives were taken first. Their share in the collection is about 2%.
# PrP 5UTR inh = suppresses PrP 5' UTR mRNA reporter expression. AID 488862. inhibition, % (no concentration beside the values). cell-based PrP 5' UTR mRNA reporter, plate reader. actives 0.35% (n = 340,000); in the data active means inhibition above about 52%; further: 0 = median of the neutral control wells
# CCHF vOTU inh = blocks the CCHF virus ovarian tumor domain protease; CCHFV vOTU protease, Pep-AMC fluorescence; inhibition, % at 11.5 µM; actives 0.55% (n = 370,000); AID 651958; in the data active means inhibition above about 30%; further: 0% = vehicle wells with enzyme and 100% = no enzyme wells
# PfHsp40 yeast = rescue of PfHsp40-mediated yeast toxicity. S. cerevisiae expressing PfHsp40, growth rescue, ATP luminescence. growth rescue, % at 12.5 µM. actives 0.68% (n = 340,000). AID 504582; in the data active means growth rescue above about 28%, passing the limit was not always enough;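 further: yeast W303a lacking pdr1 and pdr3 grown in galactose medium; growth measured after three days at 30 °C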
# BJeLR viability = kills HRASV12-expressing BJeLR cells; BJeLR (HRASV12) viability, CellTiter-Glo ATP luminescence, 48 h; inhibition, % (concentration not given with the values); actives 0.17% (n = 300,000); in the data active means inhibition above about 50%
# PrPC surface inh = inhibitors of human cell surface prion protein PrPC; TR-FRET read-out; AID 720596; actives 0.43% (n = 370,000); P04156; inhibition, % at 13.8 µM; in the data active means inhibition above about 24%; further: 0% = median of the test wells and 100% = reference compound wells
# Y pestis TopoI = blocks Yersinia pestis topoisomerase I activity | activity, % at 10 µM | Y. pestis Topo-I cleavage product accumulation, plate reader | actives 0.064% (n = 360,000); in the data active means activity above about 50%, passing the limit was not always enough
# PrPC TRFRET cf = confirmation of inhibitors of cell surface human prion protein | shares compounds with PrPC surface inh | cell surface PrPC level, TR-FRET | inhibition, % at 13.8 µM | actives 65% (n = 1,500) | AID 743200; in the data active means inhibition above about 25%
# LD9 tox = counter-screen for PrPc inhibitors: cytotoxicity in LD9 cells; AID 743201; actives 29% (n = 1,500); inhibition, % at 13.8 µM; luminescence viability; shares compounds with PrPC surface inh; in the data active means inhibition above about 9.5%
# Numbers without * were called inactive; / = no result given.
SMILES,PrP 5UTR inh,CCHF vOTU inh,PfHsp40 yeast,BJeLR viability,PrPC surface inh,Y pestis TopoI,PrPC TRFRET cf,LD9 tox
Cc1sc2nc(COC(=O)CNC(=O)c3cc(F)ccc3F)[nH]c(=O)c2c1C,/,0,/,/,6,/,/,/
Cc1ccccc1NC(=S)N/N=C/C(C)c1ccccc1 (stereo not given),-7,-9,-1,9,-3,6,/,/
CCCCC(=O)NC(c1ccc(N(C)C)cc1)c1ccc2cccnc2c1O (stereo not given),42,-4,509*,57*,27*,-7,25*,16*
N#Cc1ccc(-c2nc3ccc(Br)cn3c2Cc2cccc(F)c2)cc1,/,9,/,/,29*,/,88*,1
O=C(OCc1ccccc1)[C@H](Cc1ccccc1)NC(=O)[C@@H]1CC=C[C@@H]2CCN(Cc3ccccc3)C(=O)[C@@H]21,/,/,/,/,6,/,/,/
O=C(CCc1ccccc1)N[C@H]1[C@H](OC(=O)c2ccco2)CCC[C@]12C(=O)N(Cc1ccccc1)c1ccccc12,/,6,/,/,3,/,/,/
CC1CN(C(=O)CCc2cc(C(C)(C)C)c(O)c(C(C)(C)C)c2)CC(C)O1 (stereo not given),-11,22,-1,3,26*,14,29*,18*
COC(=O)[C@]12C[C@H](CC(=O)NCC3CCCCC3)C(=O)N(Cc3ccc(Cl)cc3Cl)C1=C[C@H](COCc1ccccc1)O[C@@H]2C,/,15,/,/,-4,/,/,/
COC(=O)[C@]12C[C@H](CC(=O)N3CCCC3)C(=O)N(CCC3=CCCCC3)C1=C[C@H](C(C)C)O[C@@H]2C1CC1,/,11,/,/,28*,/,31*,-3
C[C@@H]1CC=C[C@H]2[C@H]1C(=O)N(Cc1ccccc1)[C@H]2c1ccc2ccccc2c1Br,4,12,-1,5,42*,22,50*,-3
O=S(=O)(Nc1cccc2cccnc12)c1ccccc1,-6,0,0,74*,54*,4,39*,81*
O=C(NC1CCCC1)[C@@H]1CCCN1C(=O)[C@@H](NS(=O)(=O)c1ccc(F)cc1F)c1ccccc1,/,25,/,/,-1,/,/,/
OC(CN1C2=NCCCN2c2ccccc21)c1ccc2c(c1)OCO2 (stereo not given),-17,4,-2,14,-7,4,/,/
N#Cc1cccc(Cn2ccc3ccc(-c4ccc5ccn(Cc6cccc(C#N)c6)c5c4)cc32)c1,/,1,/,/,8,/,/,/
COC(=O)[C@]12C[C@H](CC(=O)NCc3cccc(C(F)(F)F)c3)C(=O)N(Cc3ccccc3)C1=C[C@H](C1CCCC1)O[C@@H]2C,/,25,/,/,2,/,/,/
COCCCn1c(SCc2ccc(OC)cc2)nc2cc(OC)c(OC)cc2c1=N,-14,11,-1,-15,119*,8,6,7
CCN(CC)c1ccc(N=Cc2c(O)n(Cc3ccco3)c(=O)[nH]c2=O)cc1,-14,12,-1,2,-5,3,/,/
Nc1ccc2ccc(NS(=O)(=O)N3CCCCC3)cc2c1,/,0,/,/,31*,/,12,9
Cc1ccccc1NC(=O)O[C@H]1CC[C@@]23CCCN2C(=O)CCC[C@H]3[C@H]1C,/,/,/,/,-8,/,/,/
O=c1oc2ccccc2cc1-c1cn2cccnc2n1,-20,-38,-1,8,-34,-6,/,/
S=c1[nH]nc(C2CCCCC2)n1/N=C/C(Cl)=C\c1ccccc1,-22,-5,0,18,2,11,/,/
OC[C@@H]1CC[C@@H]2O[C@H](CCc3ccc(-c4ccc(F)cc4)cc3)[C@@H](n3cc(C4CC4)nn3)C[C@@H]2O1,/,4,/,/,-2,/,/,/
CC(C)NC(=O)N[C@@H]1C[C@@H]2O[C@@H](CO)CC[C@@H]2O[C@@H]1CCc1ccc(-c2ccc(F)cc2)cc1,/,-1,/,/,-10,/,/,/
CCN(CC)C(=O)CC[C@H]1CC[C@]2(CCCN(Cc3ccc(OC)cc3)C2)O1,/,-3,/,/,-4,/,/,/
COc1ccc(C(=O)CC(=O)C(=O)Nc2cc(OC)c(OC)c(OC)c2)cc1,-24,-8,1,0,-2,-11,/,/
SMILES,PrP 5UTR inh,CCHF vOTU inh,PfHsp40 yeast,BJeLR viability,PrPC surface inh,Y pestis TopoI,PrPC TRFRET cf,LD9 tox
N#Cc1c(-c2ccco2)nc(SCc2ccc(F)cc2)[nH]c1=O,-2,3,-1,-1,95*,-10,121*,-7
CCOC(=O)N1CCN(C(=O)c2ccc3c(=O)n(Cc4ccccc4)c(=S)[nH]c3c2)CC1,-13,5,3,6,5,2,/,/
CCCCn1c(=N)n(CC(=O)c2ccc(Br)s2)c2ccccc21,-33,18,0,8,37*,0,83*,28*
C=CCC[C@H](Cc1ccc(F)cc1)C(=O)OC[C@H](Cc1c[nH]c2ccccc12)NC(=O)[C@@H](CC=C)CC(=O)N(CCO)Cc1ccccc1,-15,16,-2,/,8,31,/,/
O=C(CSc1nnc(Cc2cccs2)n1-c1ccccc1)Nc1ccccc1-c1ccccc1,/,4,/,/,-1,/,/,/
COc1ccc(-n2c(SCC(=O)c3ccc4ccccc4c3)nnc2-c2ccccc2)cc1,/,7,/,/,3,/,/,/
COc1ccc(-c2cc(NCCc3ccncc3)n3ncnc3n2)cc1,-8,9,-1,6,106*,6,2,2
Oc1ccc(CN2CCc3ccccc3C2)c2cccnc12,17,-1,-2,13,27*,6,35*,28*
CC(=O)Nc1c(S(=O)(=O)c2ccccc2)c2nc3ccccc3nc2n1Cc1ccccc1,-17,-133,-1,0,1,22,/,/
N#CCc1ccc(NC(=O)Nc2cccc(Cl)c2)cc1,-46,-9,1,5,31*,-6,33*,5
Cc1c(C(=O)O)c(=O)n(-c2ccccc2)n1-c1ccccc1,-5,-8,-2,0,5,1,/,/
Cc1cc(SC(C)C(=O)O)nc2ccccc12 (stereo not given),-22,-2,0,4,46*,3,76*,-6
CCS(=O)(=O)Nc1ccc2c(c1)C(=O)N(C)[C@@H]1CC[C@H](CC(=O)N[C@@H]3CCN(Cc4ccccc4)C3)O[C@H]1CO2,/,14,/,/,-6,/,/,/
COC(=O)c1sc(NC(=S)NNC(=O)c2c(Br)c(C)nn2C)c(C(=O)OC)c1C,-5,6,0,3,132*,-2,146*,-3
Cc1[nH]n(-c2ccccc2)c(=O)c1/C=N/NC(=O)c1cccc(F)c1,9,-9,2,23,52*,-5,54*,23*
COC(=O)CSc1nc(-c2ccccc2)nc2ccccc12,-16,20,0,-1,106*,16,113*,-7
CC(=O)c1cc(-c2cc3ccccc3o2)c(=O)n2c1CCC2,/,-1,/,/,-6,/,/,/
Cc1ccc(NC(=O)CN(C)C(=O)Nc2ccc(C)cc2)cc1,-20,5,-1,-8,1,5,/,/
O=[N+]([O-])c1cc2cccnc2c2ncccc12,/,-3,/,-16,-7,-1,/,/
O=C(Nc1nc(-c2ccccn2)cs1)c1cccc(S(=O)(=O)N2CCOCC2)c1,37,14,1,/,25*,0,26*,11*
Nn1c(SCC(=O)N2c3ccccc3Sc3ccc(Cl)cc32)nnc1-c1n[nH]c2c1CCC2,/,5,/,/,3,/,/,/
O=C(Nc1ccc(S(=O)(=O)C(F)F)cc1)c1cccc(S(=O)(=O)N2CCOCC2)c1,-17,18,-1,12,29*,-5,16,16*
